{"source": "PubChem BioAssay", "note": "The source made the active and inactive calls. The rule behind the calls is not given here.", "data": [{"tested_on": "Aerobactin synthetase IucA (Klebsiella pneumoniae hvKP1)", "experiment": "Biochemical IucA enzyme inhibition primary screen of the Spectrum library (AID 1346200);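 note: 100% = wells without compound and 0% = wells lacking enzyme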", "settings": "malachite green pyrophosphate, A620, at 8 µM, stronger effect = lower value", "values": [{"smiles": "CCOC(=O)[C@H](CCc1ccccc1)N[C@H]1CCc2ccccc2N(CC(=O)O)C1=O", "activity remaining": "123% (inactive)"}, {"smiles": "O=C(O)CC(O)(CC(=O)O)C(=O)O", "activity remaining": "123% (inactive)"}, {"smiles": "Cc1ccsc1/C=C/C1=NCCCN1C", "activity remaining": "123% (inactive)"}, {"smiles": "CC(C)c1c(O)ccc2c1CCC1C(C)(C)CCC[C@]21C", "note": "(some centres undefined)", "activity remaining": "116% (inactive)"}, {"smiles": "NC(=O)c1ccc[n+]([C@@H]2O[C@H](COP(=O)([O-])OP(=O)(O)OC[C@H]3O[C@@H](n4cnc5c(N)ncnc54)[C@H](O)[C@@H]3O)[C@@H](O)[C@H]2O)c1", "activity remaining": "108% (inactive)"}, {"smiles": "CCCCCCCCCCCC[C@H](C(=O)O)[C@@H](C)C(=O)O", "activity remaining": "115% (inactive)"}, {"smiles": "CC(=O)NCCCS(=O)(=O)O", "activity remaining": "103% (inactive)"}, {"smiles": "O=C(CCc1ccc(O)cc1)c1c(O)cc(O)cc1O[C@@H]1O[C@H](CO)[C@@H](O)[C@H](O)[C@H]1O", "activity remaining": "105% (inactive)"}, {"smiles": "CC(=O)N=c1sc(S(N)(=O)=O)nn1C", "activity remaining": "86.3% (inactive)"}, {"smiles": "C=C1CC[C@@]2(OC1)O[C@H]1CC3C4CC=C5C[C@@H](O)C[C@@H](O)[C@]5(C)C4CC[C@]3(C)[C@H]1[C@@H]2C", "note": "(some centres undefined)", "activity remaining": "113% (inactive)"}, {"smiles": "O=c1ccc2ccc(O)cc2o1", "activity remaining": "94.5% (inactive)"}, {"smiles": "Cc1cccc(CN2CCN(C(c3ccccc3)c3ccc(Cl)cc3)CC2)c1", "note": "(centres undefined)", "activity remaining": "95.5% (inactive)"}, {"smiles": "COC1=C(OC)C(=O)C(C/C=C(\\C)CC/C=C(\\C)CC/C=C(\\C)CC/C=C(/C)CC/C=C(\\C)CC/C=C(\\C)CC/C=C(\\C)CC/C=C(\\C)CC/C=C(\\C)CCC=C(C)C)=C(C)C1=O", "activity remaining": "93% (inactive)"}, {"smiles": "CC(=O)O[C@H]1CC[C@@]2(C)C(=CC(=O)C3C4CCC(C(C)CCCC(C)C)[C@@]4(C)CCC32)C1", "note": "(some centres undefined)", "activity remaining": "123% (inactive)"}, {"smiles": "CC[C@@H](CO)NCCN[C@@H](CC)CO", "activity remaining": "102% (inactive)"}, {"smiles": "C[C@H](CCC(=O)O)[C@H]1CCC2C3C(=O)CC4CC(=O)CC[C@]4(C)C3CC(=O)[C@@]21C", "note": "(some centres undefined)", "activity remaining": "122% (inactive)"}, {"smiles": "O=C(O[C@@H]1Cc2c(O)cc(O)cc2O[C@@H]1c1cc(=O)c(O)c2c(O)c(O)cc([C@H]3Oc4cc(O)cc(O)c4C[C@H]3O)c2c1)c1cc(O)c(O)c(O)c1", "activity remaining": "106% (inactive)"}, {"smiles": "COc1c(O)cc2c(c1O)[C@H]1O[C@H](CO)[C@@H](O)[C@H](O)[C@@H]1OC2=O", "activity remaining": "112% (inactive)"}, {"smiles": "Nc1nc2ncc(CNc3ccc(C(=O)N[C@@H](CCC(=O)O)C(=O)O)cc3)nc2c(=O)[nH]1", "activity remaining": "91.3% (inactive)"}, {"smiles": "O=C1C=C(O)c2ccccc2C1=O", "activity remaining": "123% (inactive)"}, {"smiles": "C[N+]1(C)C2CC[C@H]1CC(OC(=O)C(O)c1ccccc1)C2", "note": "(some centres undefined)", "activity remaining": "95% (inactive)"}, {"smiles": "CN(C)c1ccc(C(=C2C=CC(=[N+](C)C)C=C2)c2ccc(N(C)C)cc2)cc1", "activity remaining": "118% (inactive)"}, {"smiles": "O=C(COc1ccc(Cl)cc1)N1CCN(Cc2ccc3c(c2)OCO3)CC1", "activity remaining": "107% (inactive)"}, {"smiles": "c1ccc2[nH]c(-c3cscn3)nc2c1", "activity remaining": "111% (inactive)"}, {"smiles": "O=C(O)C1CC(C2CCCCN2)CN2CCCCC12", "note": "(centres undefined)", "activity remaining": "115% (inactive)"}, {"smiles": "CC(C)(C)CC(C)(C)c1ccc(OCCOCC[N+](C)(C)Cc2ccccc2)cc1", "activity remaining": "113% (inactive)"}, {"smiles": "COc1ccc2c(c1)OCc1c-2oc2cc(OC)ccc12", "activity remaining": "90.7% (inactive)"}, {"smiles": "CCCCCCCCCCC[C@@H](C[C@H]1OC(=O)[C@H]1CCCCCC)OC(=O)[C@@H](CC(C)C)NC=O", "activity remaining": "112% (inactive)"}, {"smiles": "CCCCCCCCCCCCCCC(C(=O)O)C(O)(CC(=O)OC)C(=O)O", "note": "(centres undefined)", "activity remaining": "128% (inactive)"}, {"smiles": "O=C(O)C1(O)C[C@@H](O)C(O)[C@H](O)C1", "note": "(some centres undefined)", "activity remaining": "89.8% (inactive)"}, {"smiles": "COC(=O)C[C@@H]1C2(C)C(=O)[C@@H](CC3=C4CC(O)O[C@@H](c5ccoc5)[C@]4(C)CCC32)[C@H](O)C1(C)C", "note": "(some centres undefined)", "activity remaining": "128% (inactive)"}, {"smiles": "CC12CC[C@H](CC1=O)C2(C)C", "activity remaining": "104% (inactive)"}, {"smiles": "Oc1c(Br)cc(Br)c2cccnc12", "activity remaining": "113% (inactive)"}, {"smiles": "Oc1ccc2c(c1)OCC1(O)Cc3cc(O)c(O)cc3C21", "note": "(centres undefined)", "activity remaining": "91.6% (inactive)"}, {"smiles": "CCC(=O)O[C@H](CC(=O)O)C[N+](C)(C)C", "activity remaining": "107% (inactive)"}, {"smiles": "COc1cc2c(cc1OC)-c1c(oc3cc(O)cc(O)c3c1=O)CO2", "activity remaining": "90.7% (inactive)"}, {"smiles": "O=C1O[C@@H](CO)[C@H](O)[C@@H](O)[C@@H]1O", "activity remaining": "113% (inactive)"}, {"smiles": "O=C(NC(Cc1cc(=O)[nH]c2ccccc12)C(=O)O)c1ccc(Cl)cc1", "note": "(centres undefined)", "activity remaining": "106% (inactive)"}, {"smiles": "COc1cc(-c2coc3cc(OC)c(OC)c(OC)c3c2=O)cc(OC)c1OC", "activity remaining": "121% (inactive)"}]}]}
